PubChem BioAssay (Tox21)
Inconclusive results are not listed. Active and inactive are the calls of the source. Calls follow the shape of the full dose curve.

assay: p53 small molecule agonists, cell-based qHTS assay with human liver microsomes: qHTS cell viability counter screen (AID 1963579); conditions: p53RE-bla HCT-116 viability, ATP luminescence, 16 h, HLM; series mostly up to 66 µM; activity change, negative = cytotoxicity: at the top concentration; also: nearly all actives have a fitted effect of over 45% in size
How it was run: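 HLM-supplemented (0.5 mg/mL final) and NADPH-supplemented (0.5 mg/mL final) p53RE-bla cultures, 4,000 cells per well, were dosed with compounds in DMSO for 16 h at 37 C; luminescent ATP detection (CellTiter-Glo, 30 min, room temperature) quantified surviving cells.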
% is scaled to controls: 0 for no effect and ±100 for the full control effect; potency is read from the fitted curve at half-maximal effect.

SMILES | activity change, negative = cytotoxicity | Potency
C=CC(=C)CC/C=C(\C)CCC=C(C)C | 1.39% [at 13.5 µM] (inactive) | 
C[C@H](CCC(=O)O)[C@H]1CC[C@H]2[C@@H]3[C@H](O)C[C@@H]4C[C@H](O)CC[C@]4(C)[C@H]3C[C@H](O)[C@]12C | 8.31% [at 30.3 µM] (inactive) | 
CC(C)C[P+](C)(CC(C)C)CC(C)C | -10.9% (inactive) | 
CCCCCCCCCCCCCCCCCCN(C)C | -4% [at 30.3 µM] (inactive) | 
CCOC(=O)O[C@H](C)OC(=O)c1ccc2c(c1)cc(C(=O)NC1CCN(C(C)C)CC1)n2Cc1cc(-c2ccc(Cl)s2)on1 | -8.09% (inactive) | 
CC(=O)Nc1cccc(C)c1 | 2.87% (inactive) | 
O=C(NCCN1CCOCC1)c1ccc(Cl)cc1 | 10.5% [at 30.3 µM] (inactive) | 
CCCCCCCCCCCCCOP(=O)(O)O | -3.29% (inactive) | 
CCCC(C)C | -23.8% (inactive) | 
Cc1[nH]c(=O)c(C#N)cc1-c1ccc2nccn2c1 | -1.99% [at 30.3 µM] (inactive) | 
CCO | 7.7% (inactive) | 
CC(=O)Nc1ccc(OCC(O)CNC(C)C)cc1 (configuration not stated) | -11.9% [at 30.3 µM] (inactive) | 
O=C(NS(=O)(=O)/C=C/c1ccccc1)c1ccc(F)cc1Cl | 1.01% (inactive) | 
CCOC(=O)CCCCCCCCC(=O)OCC | -12.5% (inactive) | 
CC(C)OC(=O)C(C(=O)OC(C)C)=C1SC=CS1 | -6.68% [at 30.3 µM] (inactive) | 
O=C(CN1CCN(Cc2ccc3c(c2)OCO3)CC1)N1c2ccccc2Sc2ccccc21 | 3.83% [at 30.3 µM] (inactive) | 
CC(=O)Oc1ccc(C(C)=O)cc1 | 1.58% (inactive) | 
Cc1ccc(C(=O)Oc2ccc(C(O)CNC(C)(C)C)cc2OC(=O)c2ccc(C)cc2)cc1 (configuration not stated) |  | 0.397 µM (active)
Oc1ccc(Cl)c2cccnc12 | 16.9% [at 30.3 µM] (inactive) | 
CCCCCCCC/C=C\CCCCCCCCOCCO |  | 53 µM (active)
CC(=O)OC(C)c1ccccc1 (configuration not stated) | -4.05% (inactive) | 
O=S(=O)(Cl)c1c(Cl)cccc1Cl | 3.75% (inactive) | 
